Bioassay records deposited in PubChem BioAssay by National Center for Advancing Translational Sciences (NCATS).
Pf growth 48h: P. falciparum growth inhibition at 48 hours (one generation). P. falciparum luciferase growth in erythrocytes, 48 h. Potency, µM (titrated, usually from 28.7 µM), without a hit: top-dose activity change, negative = inhibition, most hits filed as inhibitors. hit rate 5.9% among 310,000. AID 504832; note: potency is the fitted concentration of half-maximal effect; % is set by controls: 0 for no effect and ±100 for the full control effect
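Cell-based growth assay: transgenic P. falciparum expressing firefly luciferase, cultured in red cells within RPMI 1640 containing 0.5% w/v Albumax, 24 mM bicarbonate and gentamycin. A drop in luciferase activity indicates inhibition.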
Pf growth 96h: P. falciparum growth inhibition at 96 hours. P. falciparum luciferase reporter growth, 96 h. Potency, µM (series often up to 28.7 µM), inactives show at the highest dose activity change, negative = inhibition, most hits filed as inhibitors. hit rate 6.9% among 320,000; note: potency is the fitted concentration of half-maximal effect; % is set by controls: 0 for no effect and ±100 for the full control effect
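Erythrocytes infected with luciferase-expressing P. falciparum were dispensed at 2% hematocrit and 0.05% parasitemia (final), then incubated with compounds 96 hours at 37 C in 5% CO2. Luminescence after detection reagent addition reported growth.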
Cycloheximide cs: counter-screen hit for Shiga toxin inhibitors, cycloheximide. AID 2314. max response, %. cell reporter, cycloheximide protein synthesis inhibition counterscreen. hit rate 12% among 300,000; in the data active = max response mostly above about 13%, no sharp cut-off; inactive = mostly below about 14%; note: read at 38.3 µM for the half of the compounds with a filed dose; 0% is about no effect
Shiga toxin inh: blocks Shiga toxin action in Vero cells | Vero cells, Shiga toxin protein synthesis inhibition reporter | inhibition, % at 38.7 µM | hit rate 9.2% among 290,000 | AID 2315; in the data active = inhibition mostly above about 28%, no sharp cut-off; inactive = mostly below about 43%; note: 0% is about no effect
SARS PLpro yeast: inhibitors of SARS-CoV papain-like protease in yeast. S. cerevisiae expressing SARS-CoV PLpro, growth rescue. Potency, µM (titrated, usually from 32.9 µM), without a hit: at the top dose activity, positive = growth rescue, most hits filed as activators. hit rate 0.19% among 330,000. AID 485353; calls by dose curve; note: potency is the fitted concentration of half-maximal effect; 0% is about no effect; nearly all actives have a fitted effect of over 55% in size
NS1 inh: inhibitors of influenza NS1 protein function. AID 2326. Potency, µM (top dose mostly 46.1 µM), inactives show top-dose activity, positive = more growth. hit rate 0.4% among 270,000; calls by dose curve; note: potency is the fitted concentration of half-maximal effect; actives are rising curves; nearly all actives have a fitted effect of over 50% in size
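Recovery from NS1-induced slow growth read by OD600 in budding yeast switched to galactose assay medium (pH 6.0, -URA) at 1:100 dilution. Compound 23 nl per well; the matching strain lacking NS1 serves as control.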
An asterisk follows results filed as active; [ ] = dose if it differs, or a comment. Compounds with a hit are over-represented: about 21% of the library has one in this group of screens. Unless noted, calls come from the whole dose curve; as a rule, active = well fitted inhibition curve with a large enough effect; inconclusive = small, poorly fitted or top-dose-only effect, or another doubt; inactive = no such curve, though single readings can be large or run the other way.

Screening CCN=C1SC(CC(=O)Nc2ccc(C(F)(F)F)cc2)C(=O)N1CC (stereo not drawn) returned Pf growth 48h 2.6µM*, Pf growth 96h 55%, Cycloheximide cs -2, Shiga toxin inh -5, SARS PLpro yeast -4% and NS1 inh 10%.
For Nc1c(C(=O)NCCc2ccccc2)c2nc3ccccc3nc2n1CCN1CCOCC1 the results were Pf growth 48h inconclusive, Pf growth 96h 2%, Cycloheximide cs 8, Shiga toxin inh 3, SARS PLpro yeast -21% and NS1 inh -126%.
Screening COc1ccccc1/C=C/CN1CCC(Oc2ccc(C(=O)N3CCCCC3)cc2)CC1 returned Pf growth 48h 7.4µM*, Pf growth 96h 16%, Cycloheximide cs -3, Shiga toxin inh -10, SARS PLpro yeast 25% and NS1 inh -12%.
Cc1ccccc1OCC(=O)OCC(=O)c1ccc(OCc2ccccc2)cc1 was read as Pf growth 48h 123%, Pf growth 96h -13%, Cycloheximide cs 59*, Shiga toxin inh 81*, SARS PLpro yeast 12% and NS1 inh -1%.
Screening N#Cc1ccccc1OCC(=O)N(C1CCCCC1)C1CCS(=O)(=O)C1 (stereo not drawn) returned Pf growth 48h -1%, Pf growth 96h 0% and SARS PLpro yeast -6%.
Screening COc1ccccc1NC(=O)CSc1nnnn1C1CCCCC1 returned Pf growth 48h 13%, Pf growth 96h 163%, Cycloheximide cs -5, Shiga toxin inh 1, SARS PLpro yeast 0% and NS1 inh -6%.
`COc1ccc(NC(=O)CSc2nc3ccccc3nc2N2CCCC2)cc1Cl` gave Pf growth 48h inconclusive, Pf growth 96h 4%, Cycloheximide cs -2, Shiga toxin inh -2, SARS PLpro yeast 4% and NS1 inh -1%.
For COc1cccc(NCc2cc(=O)oc3cc(-c4ccccc4)c(O)cc23)c1 the results were Pf growth 48h inconclusive, Pf growth 96h inconclusive, Cycloheximide cs 27*, Shiga toxin inh 62*, SARS PLpro yeast 18% and NS1 inh 3%.
Screening Cc1ccnc(NC(=O)c2ccc([N+](=O)[O-])s2)c1 returned Pf growth 48h inconclusive, Pf growth 96h 7.4µM*, Cycloheximide cs 60*, Shiga toxin inh 85*, SARS PLpro yeast -2% and NS1 inh -2%.
N#Cc1nc(-c2ccc(Cl)cc2)oc1NCCc1ccccn1 was read as Pf growth 48h 54%, Pf growth 96h inconclusive, Cycloheximide cs 12*, Shiga toxin inh 35*, SARS PLpro yeast 4% and NS1 inh -4%.
`CCOc1ccc(C(=O)C(C)OC(=O)Cn2[nH]c(=O)c3ccccc3c2=O)cc1` (stereo not drawn) gave Pf growth 48h 1%, Pf growth 96h -14%, Cycloheximide cs 1, Shiga toxin inh -3, SARS PLpro yeast 0% and NS1 inh 7%.
Screening CCOC(=O)C(NC(C)=O)C(OC(C)=O)c1cccc([N+](=O)[O-])c1 (stereo not drawn) returned Pf growth 48h 40%, Pf growth 96h 10%, Cycloheximide cs -4, Shiga toxin inh -8, SARS PLpro yeast 2% and NS1 inh -3%.
CN(C)CCCNC(=S)N(Cc1cccs1)Cc1cc2cc3c(cc2[nH]c1=O)OCCO3 was read as Pf growth 48h inconclusive, Pf growth 96h -8%, Cycloheximide cs 0, Shiga toxin inh -13, SARS PLpro yeast 0% and NS1 inh 0%.
`CCCCNC(=O)/C(C#N)=C/c1ccc2c(c1)OCCO2` gave Pf growth 48h -2%, Pf growth 96h -18%, Cycloheximide cs 47*, Shiga toxin inh 50*, SARS PLpro yeast -4% and NS1 inh -1%.
Screening c1ccc(CNc2nc(-c3ccccn3)nc3ccccc23)cc1 returned Pf growth 48h 1.5µM*, Pf growth 96h 0.66µM*, Cycloheximide cs -3, Shiga toxin inh -9, SARS PLpro yeast -6% and NS1 inh -14%.
For CN(C)C(=S)c1ccc2ccccc2n1 the results were Pf growth 48h inconclusive, Cycloheximide cs 14, Shiga toxin inh -2, SARS PLpro yeast 3% and NS1 inh 1%.
OC(CNCc1ccccc1Cl)C(F)(F)F (stereo not drawn) was read as Pf growth 48h -39%[5.75 µM], Pf growth 96h 13%, Cycloheximide cs -3, Shiga toxin inh -3, SARS PLpro yeast 1% and NS1 inh -1%.
`Cc1ccc2c(c1)COc1c3ccc(C(=O)NCC4CC4)cc3nn1-2` gave Pf growth 48h 27%, Pf growth 96h 30%, Cycloheximide cs 30*, Shiga toxin inh 54*, SARS PLpro yeast -1% and NS1 inh -45%.
Screening O=C(O)c1cccc(N/N=C/c2cccnc2)c1 returned Pf growth 48h inactive, Pf growth 96h -83%, Cycloheximide cs 40*, Shiga toxin inh 63* and SARS PLpro yeast 5%.
Screening CCOC(=O)CC(=O)Nc1ccc(C)cc1 returned Pf growth 48h 31%, Pf growth 96h 47%, Cycloheximide cs 11, Shiga toxin inh 10, SARS PLpro yeast -4% and NS1 inh -7%.
For Cc1cccc(-c2nsc(SCC(=O)NCc3ccc4c(c3)OCO4)n2)c1 the results were Pf growth 48h 20%, Pf growth 96h 49%, Cycloheximide cs -2, Shiga toxin inh -11, SARS PLpro yeast 2% and NS1 inh -12%.
`COc1ccc(NC(=O)CN2CCC3(O)CCCCC3C2c2cc(OC)ccc2OC)cc1` (stereo not drawn) gave Pf growth 48h inconclusive, Pf growth 96h inconclusive, Cycloheximide cs 2, Shiga toxin inh -10, SARS PLpro yeast 9% and NS1 inh -7%.
`O=C(O)CSc1cc(NS(=O)(=O)c2cccc([N+](=O)[O-])c2)c2ccccc2c1O` gave Pf growth 48h 10µM*, Pf growth 96h inconclusive, Cycloheximide cs 13*, Shiga toxin inh 11, SARS PLpro yeast -6% and NS1 inh -7%.
Screening CC(=O)C(C(C)=O)c1c(Cl)c(O)c(O)c2c(C(=O)c3ccccc3)coc12 returned Pf growth 96h 2.6µM*, Cycloheximide cs 11, Shiga toxin inh 3, SARS PLpro yeast -7% and NS1 inh -80%.
CS(=O)(=O)c1ccc2nc(NC(=O)c3cc([N+](=O)[O-])cc([N+](=O)[O-])c3)sc2c1 was read as Pf growth 48h -8%, Pf growth 96h 4%, Cycloheximide cs -3, SARS PLpro yeast -5% and NS1 inh 9%.
O=C(c1ccc2ccccc2n1)N1CCN(c2ccccn2)CC1 was read as Pf growth 48h 8%, Pf growth 96h 7%, Cycloheximide cs -4, Shiga toxin inh -3, SARS PLpro yeast 2% and NS1 inh 0%.
Screening C/C(=N\Nc1nncc2ccccc12)c1ccc(O)cc1 returned Pf growth 48h 167%, Pf growth 96h 232%, Cycloheximide cs 28*, Shiga toxin inh 54*, SARS PLpro yeast 9% and NS1 inh 22%.
`O=C(NCC1CCCO1)c1ccc(N2C(=O)C3CCCCC3C2=O)cc1` (stereo not drawn) gave Pf growth 48h 30%, Pf growth 96h 10%, Cycloheximide cs -5, Shiga toxin inh 3, SARS PLpro yeast 1% and NS1 inh 2%.
`C=CCn1cc(C(=O)N2CCN(CC)CC2)c(=O)c2cc(S(=O)(=O)N(CC)CC)ccc21` gave Pf growth 48h 2%, Pf growth 96h 18%, Cycloheximide cs -4, Shiga toxin inh -13, SARS PLpro yeast 1% and NS1 inh 5%.
